Hit rate of the full screen: of about 310,000 compounds, about 1,900 (0.61%) were called active. Entries that show only a call come without a potency. About 8% were inconclusive and are not listed. Calls follow the shape of the full dose curve; tested in A549 cells. This excerpt belongs to a sample that is enriched for actives.
Test: qHTS for Stage-Specific Inhibitors of Vaccinia Orthopoxvirus: mCherry Reporter Primary qHTS; also: nearly all actives have a fitted effect of over 35% in size
Conditions: Vaccinia virus mCherry reporter infection, fluorescence; series mostly up to 36.5 µM
Potency is read from the fitted curve at half-maximal effect.

Structure (SMILES)	Potency
Cc1ccc(S(=O)(=O)N2CCN(c3ncnc4ccccc34)CC2)cc1	inactive
CCCCC(CCCC)c1ccc(C=Nc2ccc(/C=C/c3ccnc4ccccc34)cc2)cc1	inactive
CC(=O)N1Cc2cc(C(=O)NCc3cccc(F)c3)nc(-c3cccc(C4=CCCCC4)c3)c2[C@H]1CCO	inactive
Clc1ccc2nc(-c3ccccc3)nc(C(Cl)Cl)c2c1	inactive
CCCC[C@@H]1CN=C(N)N1CCCC	inactive
Cc1cc(Br)cn2c(Cc3ccsc3)c(-c3ccc(C#N)cc3)nc12	inactive
Cc1cccc(N2CCN(c3ccc(NC(=O)/C=C\C(=O)O)cc3)CC2)c1	inactive
Cc1ccccc1NC(=O)Cc1nc(COC(=O)CNC(=O)c2ccc(Cl)cc2Cl)cs1	inactive
CCc1nc2ccc(C(=O)NCc3ccc(OC)cc3)cn2c1N(CC)Cc1cccc(Br)c1	inactive
COc1ccc(NS(=O)(=O)c2ccc3oc(SCC(N)=O)nc3c2)cc1	3.55 µM (active)
COc1ccc(-c2coc3c(C(=O)NC(C)C)cccc23)c(C)c1	inactive
CCCCN(C(C)=O)c1ccc2c(c1)C1CC2CCN1Cc1ccccc1 (centres undefined)	inactive
O=C(CC(CC(=O)c1ccccc1)c1ccco1)c1ccccc1	inactive
O=C(Nc1ccc2c(c1)OCCO2)C(C1CC1)N1CCC(Cc2ccccc2)CC1 (centres undefined)	inactive
CCOc1ccc(/C=N/NC(N)=S)cc1	1 µM (active)
O=C(/C=C/c1ccc(Cl)c([N+](=O)[O-])c1)c1ccc(O)cc1	inactive
C/C(=N\NC(=O)c1ccoc1C)c1ccccc1O	1.12 µM (active)
COc1ccc(CN(Cc2ccccc2)C(=O)c2ccc(O)cc2)cc1COc1ccc(NC(C)=O)cc1	inactive
COC(=O)[C@]12CCCCC=C1N(Cc1ccc3c(c1)OCO3)C(=O)[C@H](CC(=O)NCc1cccs1)C2	inactive
CCc1c(-c2ccc(F)cc2)ncn1Cc1cccc(-c2ccccc2)c1	inactive
Fc1cccc(Cc2c(-c3ccc(Cl)cc3)nc3ccc(Cl)cn23)c1	inactive
CCOC(=O)[C@]12CCCC=C1N(Cc1cccc3ccccc13)C(=O)[C@H](CC(=O)NCC13CC4CC(CC(C4)C1)C3)C2	inactive

Structure (SMILES)	Potency
C=CC(=O)Nc1ccc(Nc2ccnc(Nc3ccc(N4CCN(C)CC4)cc3)n2)cc1	5.01 µM (active)
CC1(C(=O)Nc2ccc3c(c2)OCCO3)CCN1C(=O)Cc1cc(F)ccc1F (centres undefined)	inactive
CN(Cc1ccccc1)C(=O)c1ccc(COc2ccccc2)cc1	inactive
Cc1ccc(NC(=O)Cn2sc3ccccc3c2=O)cc1	inactive
COC(=O)Cc1ccc(Oc2ncc(C(F)(F)F)cc2Cl)cc1	inactive
O=C(Cc1c(F)cccc1Cl)Nc1ncc([N+](=O)[O-])s1	inactive
O=C(Oc1ccc(Br)cc1)c1cccnc1	inactive
CCOC(=O)[C@]12CCCC=C1N(CCC1=CCCCC1)C(=O)[C@H](CC(=O)NCCCOC)C2	inactive
Cc1cn(COC/C=C/c2ccccc2)c(=O)[nH]c1=O	inactive
COc1ccc(CN2CCOC2=O)cc1OC	inactive
CC(=O)C1=CCC(c2ccccc2)N(S(=O)(=O)c2ccc(C)cc2)C1 (centres undefined)	inactive
CCNC(=O)N1c2ccccc2Sc2ccccc21	inactive
OCCN1CCN(c2ncnc3c2ncn3[C@H]2CN(Cc3ccco3)C[C@@H](CO)O2)CC1	inactive
Cc1cc(C)nc(N/N=C/c2c(CO)cnc(C)c2O)n1	12.6 µM (active)
CCc1ccc(C(=O)NNC(=O)C2CCN(c3ncnc4sc(C)c(C)c34)CC2)cc1	inactive
Cc1ccc(S(=O)(=O)N2C[C@H]3n4c(=O)ccc(=O)n4C[C@H](OC(=O)NC4CCCC4)[C@@]3(O)C2)cc1	inactive
COc1cccc(NC(=O)C2(C)CCN2C(=O)CCC2CCCC2)c1 (centres undefined)	inactive
CN(C)C1=C2C=CC=CC2/C(=C2/C=Cc3ccccc32)C=C1 (centres undefined)	inactive
Cc1cc(N/N=C\c2ccc(Br)cc2)nc(-n2nc(C)cc2C)n1	2.24 µM (active)
N#CCc1ccc(OC(=O)c2cccnc2)cc1	inactive
Cc1ccccc1S(=O)(=O)N1[C@@H](c2cccc(Cl)c2)C(C(=O)OC(C)(C)C)=CC[C@H]1c1ccc(Cl)cc1	inactive
CCN(CC)S(=O)(=O)c1ccc(N2CCCC2)c(NC(=O)c2ccc([N+](=O)[O-])o2)c1	14.1 µM (active)

Structure (SMILES)	Potency
COc1ccc2[nH]c(C(=O)N3CCN(C)CC3)c(C)c2c1	inactive
COc1ccc(Cc2nnc(N/N=C/c3ccccc3O)[nH]c2=O)cc1OC	1.26 µM (active)
C/C(=N\NC(=O)c1ccccc1F)c1ccccn1	2 µM (active)
Cc1nn(-c2ccccc2)c(C)c1NC(=O)COC(=O)Cc1ccccc1	inactive
[O-][n+]1onc2c1CCc1[nH]c(-c3ccccc3)nc1-2	15.8 µM (active)
CN(C(=O)CN1CCN(c2cc(-c3ccc(OCc4ccccc4)cc3)ncn2)CC1)c1ccccc1	7.94 µM (active)
CCN1CCN(c2ncnc3c2cnn3-c2ccc(C)c(C)c2)CC1	inactive
COCOCCn1cc(CN2CCS(=O)(=O)N(Cc3ccc(-c4ccc(OC)cc4)cc3)C(CC(C)C)C2=O)nn1 (centres undefined)	inactive
CCCc1ccc(C(O)c2ncc(-c3cccc(OC)c3)[nH]2)cc1 (centres undefined)	inactive
CN(C)c1ccc(C=Nc2ccc(/C=C/c3ccnc4ccccc34)cc2)cc1	inactive
CC(=O)Nc1cccc(Nc2nc(-c3cccs3)nc3ccccc23)c1	7.08 µM (active)
COc1ccc2c(Cl)c(-c3nnco3)sc2c1	inactive
CCc1nc2ccc(C(=O)Nc3cc(-c4ccccc4)ccc3OC)cn2c1N(CC)CC(=O)N(C)C	inactive
COc1ccc(C2OC(CCc3ccccc3)Cc3[nH]c(=S)[nH]c(=O)c32)cc1 (centres undefined)	inactive
CC(C)NC(=O)C1(C)CCCCCN1C(=O)c1ccc(-c2ccccc2)cc1 (centres undefined)	inactive
CN(CC(=O)O)C(=O)c1ccccc1	inactive
COc1ccc(-c2nnc(-c3ccc4ccccc4c3)o2)cc1	inactive
O=C(c1ccccc1)N1CCN(c2cc(-c3ccccc3)nc3cc(-c4cccc(Cl)c4)nn23)CC1	inactive
Cc1ccc2nc(-c3ccco3)c(Cc3cccc(Cl)c3)n2c1	inactive
O=C(Nc1cccc2ccccc12)c1[nH]c(-c2ccccc2)c2c1C(=O)N(C1CC1)C2=O	inactive

From PubChem BioAssay AID720579 (National Center for Advancing Translational Sciences (NCATS), 2013)
